Source: PubChem BioAssay
Rv3671c inh: Rv3671c serine protease inhibitors, primary screen, biochemical, fluorescence polarization, M. tuberculosis H37Rv. P9WHR9. inhibition, % at 5.96 µM. 320,000 tested, 0.048% active. AID 2606, 2010; in the data active means inhibition above about 38%;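 further: extracellular domain of Rv3671c used as enzyme; 0% = enzyme with DMSO and 100% = no enzyme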
Target sequence (P9WHR9 whole entry, looked up, the tested form may be a part): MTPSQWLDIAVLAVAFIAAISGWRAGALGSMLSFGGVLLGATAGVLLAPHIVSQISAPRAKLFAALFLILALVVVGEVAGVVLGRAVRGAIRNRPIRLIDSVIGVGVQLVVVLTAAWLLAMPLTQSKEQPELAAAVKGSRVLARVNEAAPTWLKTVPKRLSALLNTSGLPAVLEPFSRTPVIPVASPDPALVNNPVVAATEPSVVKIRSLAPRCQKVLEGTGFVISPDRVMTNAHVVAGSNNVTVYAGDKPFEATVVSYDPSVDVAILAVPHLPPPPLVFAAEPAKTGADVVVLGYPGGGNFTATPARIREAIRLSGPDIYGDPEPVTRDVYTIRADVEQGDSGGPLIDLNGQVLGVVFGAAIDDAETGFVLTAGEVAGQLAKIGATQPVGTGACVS
FBA Mtb inh: Mtb FBA enzyme inhibitors, primary screen, biochemical, fluorescence, strain H37Rv; 360,000 tested, 2.3% active; purified M. tuberculosis FBA, fluorescence read-out; AID 588726, 2011; inhibition, % at 1 µM;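 further: 0% = vehicle and 100% = reference inhibitor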
UGM FP inh: M. tuberculosis UGM enzyme inhibitors, primary screen, biochemical, fluorescence polarization, single point; purified UGM, fluorescence polarization probe displacement; UDP-galactopyranose mutase (Mycobacterium tuberculosis (strain ATCC 25618 / H37Rv)), …; 320,000 tested, 0.06% active; inhibition, % at 10 µM; AID 504406, 2011; in the data active means inhibition above about 10%, passing the limit was not always enough
GDH-TPI counter-1: GDH-TPI coupling enzyme inhibitors, primary screen, artefact control for M. tuberculosis FBA inhibitor project, biochemical, absorbance, full deck. GDH-TPI coupled enzyme counterscreen, NADH absorbance. inhibition, % at 4.8 µM. 360,000 tested, 1.2% active. AID 588335, 2011; in the data active means inhibition above about 30%;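 further: 0% = DMSO wells and 100% = wells lacking the enzyme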
RecA splice inh: Mtb RecA intein splicing inhibitors, primary screen, biochemical, fluorescence, HTS; 290,000 tested, 0.75% active; Protein RecA (Mycobacterium tuberculosis (strain ATCC 25618 / H37Rv)), P9WHJ3; inhibition, % (no concentration beside the values); cell-free RecA intein splicing; AID 2221, 2009; in the data active means inhibition above about 30%;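 further: 0% = vehicle wells and 100% = reference inhibitor control wells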
Mtb bLac sens: beta-lactam sensitization of Mtb H37Rv, H37Rv; M. tuberculosis H37Rv growth with meropenem, percent inhibition; inhibition, % at 25 µM; 330,000 tested, 0.27% active; AID 434955, 2010; call rule not given here;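 further: growth measured after seven days incubation then overnight dye step; 0% = bacteria only wells and 100% = bacteria with antibiotic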
Mtb FBA inh conf: M. tuberculosis aldolase blockers, biochemical, fluorescence, strain H37Rv, confirmation. purified M. tuberculosis FBA, fluorescence read-out. inhibition, % at 1 µM. 5,600 tested, 78% active. shares compounds with FBA Mtb inh. AID 651616, 2012;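 further: 0% = vehicle wells and 100% = reference inhibitor wells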
GDH-TPI counter-2: GDH-TPI coupling enzyme inhibitors, artefact control for M. tuberculosis FBA inhibitor project, biochemical, fluorescence, high throughput. inhibition, % at 1 µM. shares compounds with FBA Mtb inh. AID 652141, 2013. GDH-TPI coupled enzyme counterscreen. 5,600 tested, 81% active; in the data active means inhibition above about 10%
* = called active by the depositor; i = inactive; ? = inconclusive; · = no result given; + = active, no number. In the library only some 4% were active in any assay of this set; here they are far more common. Unless noted, no stated cut-off is given here; in the data, active means inhibition above about 27%; inactive means the rest.

SMILES | Rv3671c inh | FBA Mtb inh | UGM FP inh | GDH-TPI counter-1 | RecA splice inh | Mtb bLac sens | Mtb FBA inh conf | GDH-TPI counter-2
CC(C)n1c(SCC(=O)Nc2ccccc2)nc2c1c(=O)[nH]c(=O)n2C | 2 | -5 | 0 | -15 | 6 | 2 | · | ·
O/N=C/c1ccnc(SCc2ccccc2)n1 | -3 | -1 | 2 | -5 | 6 | 30 | · | ·
COC(=O)c1ccccc1NC(=O)N1CCCC1 | 4 | 28* | 2 | 4 | -4 | -4 | 102* | 83*
CC(=O)Oc1c(C)cc(O)c2ccccc12 | -1 | · | 0 | · | -1 | 3 | · | ·
CN(C)c1ccc2c(O)cc(=O)n(C)c2c1 | 1 | 37* | 0 | 18 | -9 | -5 | 29* | 25*
Cc1ccc(S(=O)(=O)NCC(=O)OCC(=O)Nc2ccc3c(c2)OCCO3)cc1 | -8 | 0 | 2 | -2 | · | 2 | · | ·
C/C=N/NC(=O)c1cc(Br)ccc1O | 8 | 4 | 1 | 16 | -4 | 4 | · | ·
Cc1ccn2c(NC3CCCCC3)c(-c3cccc(-c4cccc(Cl)c4)c3)nc2c1 | -1 | 33* | 3 | 16 | 21 | 99 | 113* | 101*
CC(=O)c1ccc(-c2ccc(C(=O)NCC(c3ccco3)N(C)C)o2)cc1 (configuration not stated) | 2 | 68* | 3 | 47* | · | -2 | -2 | -2
COCCNC(=O)C1(C)CCCN(Cc2c(C)nn(-c3ccccc3)c2C)C1 (configuration not stated) | · | 4 | · | 6 | · | · | · | ·
Cc1c(NC(=O)COc2ccc3ccccc3c2)c(=O)n(-c2ccccc2)n1C | -7 | · | 2 | · | 1 | -5 | · | ·
O=C(CN1C(=O)c2cccc3cccc(c23)C1=O)NCCCO | 3 | 52* | -4 | 17 | -1 | 3 | 27 | 24*
CN(C)c1ccc(NC(=O)Cc2ccccc2)c2ccccc12 | -4 | 29* | -1 | 6 | -2 | 2 | 39* | 34*
COCCn1nnnc1CN(Cc1cc2cc(OC)c(OC)cc2[nH]c1=O)C1CCCC1 | -1 | 39* | 3 | 4 | -33 | 3 | 73* | 70*
O=c1ccsn1Cc1ccccc1 | 0 | 2 | 1 | 10 | -3 | 1 | · | ·
Brc1c(CSc2nc3ccccc3o2)nc2ncccn12 | -1 | 63* | -1 | 12 | -2 | -1 | 63* | 43*
CC1(C(=O)NS(=O)(=O)Cc2cccc(Cl)c2)CCN1C(=O)Cc1cccs1 (configuration not stated) | · | -1 | · | 1 | · | · | · | ·
CCNC(=O)/C(C#N)=C/c1c(N2CCN(C)CC2)nc2c(C)cccn2c1=O | -3 | 59* | -1 | 3 | -14 | -1 | 96* | 73*
O=C(NNC(=O)c1cccc2ccccc12)c1cccc(F)c1 | · | 5 | · | 15 | · | · | · | ·
COc1ccc2cc(-c3cc(C(=O)OCC(=O)NC4CCS(=O)(=O)C4)c4ccccc4n3)ccc2c1 (configuration not stated) | -13 | 28* | 1 | 12 | -20 | -6 | 122* | 96*
CSc1ccc(/C=N/n2c(C)nc3ccccc3c2=O)cc1 | · | -1 | · | 10 | 0 | · | · | ·
CCc1nnc(NC(=O)c2ccc(F)c(S(=O)(=O)N3CCCCC3)c2)s1 | · | 2 | · | -4 | 3 | · | · | ·
N#Cc1c(N2CCOCC2)nc(-c2ccco2)c2c1CCCC2 | -8 | 37* | 0 | 16 | -3 | 3 | 93* | 71*
COc1ccc(/C=N\NC(=O)c2ccc(-c3ccccc3)cc2)cc1COC(C)=O | -6 | 6 | 3 | 13 | -1 | 0 | · | ·
O=C(Cc1cccc2ccccc12)Nc1ccc(O)cc1C(=O)O | 3 | 32* | -3 | 4 | -27 | -3 | 4 | 1
SMILES | Rv3671c inh | FBA Mtb inh | UGM FP inh | GDH-TPI counter-1 | RecA splice inh | Mtb bLac sens | Mtb FBA inh conf | GDH-TPI counter-2
Cc1cc(OCC(=O)NC(Cc2c[nH]c3ccc(O)cc23)C(=O)O)c2c(C)c(C)c(=O)oc2c1 (configuration not stated) | -1 | 33* | 2 | 3 | 2 | -5 | + | +
Nc1c(C(=O)NCCN2CCOCC2)c2nc3ccccc3nc2n1Cc1ccccc1 | 1 | 91* | -5 | 3 | -140 | 78 | 7 | 3
CCOc1ncnc2c1[nH]c1ccccc12 | 4 | 37* | 0 | 14 | 1 | -3 | 35* | 28*
O=c1c2ccccc2c(/C=N/c2n[nH]c(CCCO)n2)c(O)n1-c1ccccc1Cl | -18 | 30* | 1 | 8 | -16 | -4 | 73* | 57*
CCc1cc(=O)oc2c(C)c(OC(C)C(=O)NCCCn3ccnc3)ccc12 (configuration not stated) | 2 | 66* | 0 | 3 | -3 | 0 | 77* | 68*
Nc1cc(N)cc(C(=O)Nc2ccc3c(c2)C(=O)NC3=O)c1 | -14 | 2 | 4 | 15 | 0 | -4 | · | ·
C=CCc1cccc(C=Nc2cc(Br)ccc2O)c1O | 9 | -2 | 0 | -7 | 0 | 92 | · | ·
O=C(CNC(=O)c1ccc(Br)cc1)Nc1ccc2c(c1)CCC2 | -11 | 2 | 0 | 3 | · | -4 | · | ·
Fc1cccc(NC(=S)Nc2cccc3ccccc23)c1 | -4 | 67* | 0 | -2 | 3 | -12 | + | +
Cc1nc(CNS(=O)(=O)c2ccc(Br)cc2)cs1 | 4 | -1 | 3 | 0 | -1 | ? | · | ·
Cc1cc(O)ccc1Nc1nc(-c2cccnc2)cs1 | · | 1 | 0 | 17 | 2 | -3 | · | ·
Cc1ccc2nc(-c3ccc(S(=O)(=O)N4CCCCC4)cc3)cn2c1 | 11 | 53* | 0 | 0 | 1 | 4 | 45* | 39*
CCCCN(C)CCNC(=O)CCn1nc(-c2ccc(Cl)cc2)ccc1=O | -1 | 1 | 0 | 8 | -1 | -2 | · | ·
O=c1c2ccccc2nc2n1CCCN2 | -7 | 70* | 2 | 4 | 1 | 0 | + | +
